Assay results taken from ChEMBL document CHEMBL2218924, “A broad activity screen in support of a chemogenomic map for kinase signalling research and drug discovery” (Biochem J, 2013).

What was measured:
[1] = biological target: Death-associated protein kinase 1 (Homo sapiens) (UniProt P53355); settings: at 10 µM
[2] = biological target: T1, Serine/threonine-protein kinase DCLK2 (Homo sapiens) (UniProt Q8N568); settings: at 1 µM
T1 sequence (whole entry): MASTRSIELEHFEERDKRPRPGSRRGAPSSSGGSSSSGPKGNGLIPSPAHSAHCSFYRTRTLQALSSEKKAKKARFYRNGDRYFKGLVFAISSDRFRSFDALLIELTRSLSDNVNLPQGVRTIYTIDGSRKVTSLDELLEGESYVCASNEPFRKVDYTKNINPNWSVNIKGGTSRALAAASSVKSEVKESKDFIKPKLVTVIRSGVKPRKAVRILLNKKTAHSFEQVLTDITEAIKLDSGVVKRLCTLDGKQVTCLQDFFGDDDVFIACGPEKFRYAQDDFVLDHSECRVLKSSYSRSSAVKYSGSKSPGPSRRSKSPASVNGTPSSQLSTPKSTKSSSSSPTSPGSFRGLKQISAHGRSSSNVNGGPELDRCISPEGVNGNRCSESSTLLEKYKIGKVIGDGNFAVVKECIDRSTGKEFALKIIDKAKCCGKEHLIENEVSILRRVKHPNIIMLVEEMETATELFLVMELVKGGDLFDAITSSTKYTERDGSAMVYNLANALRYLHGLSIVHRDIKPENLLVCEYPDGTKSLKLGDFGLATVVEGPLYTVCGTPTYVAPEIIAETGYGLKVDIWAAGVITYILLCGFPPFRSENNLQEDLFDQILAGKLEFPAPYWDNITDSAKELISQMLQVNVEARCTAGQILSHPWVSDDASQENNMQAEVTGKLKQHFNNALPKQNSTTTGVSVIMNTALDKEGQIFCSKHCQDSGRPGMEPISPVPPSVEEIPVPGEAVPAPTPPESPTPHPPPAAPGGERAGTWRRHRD

[3] = biological target: T1, Serine/threonine-protein kinase DCLK2 (Homo sapiens); settings: at 10 µM
[4] = biological target: T2, Discoidin domain-containing receptor 2 (Homo sapiens) (UniProt Q16832); settings: at 10 µM
T2 sequence (whole entry): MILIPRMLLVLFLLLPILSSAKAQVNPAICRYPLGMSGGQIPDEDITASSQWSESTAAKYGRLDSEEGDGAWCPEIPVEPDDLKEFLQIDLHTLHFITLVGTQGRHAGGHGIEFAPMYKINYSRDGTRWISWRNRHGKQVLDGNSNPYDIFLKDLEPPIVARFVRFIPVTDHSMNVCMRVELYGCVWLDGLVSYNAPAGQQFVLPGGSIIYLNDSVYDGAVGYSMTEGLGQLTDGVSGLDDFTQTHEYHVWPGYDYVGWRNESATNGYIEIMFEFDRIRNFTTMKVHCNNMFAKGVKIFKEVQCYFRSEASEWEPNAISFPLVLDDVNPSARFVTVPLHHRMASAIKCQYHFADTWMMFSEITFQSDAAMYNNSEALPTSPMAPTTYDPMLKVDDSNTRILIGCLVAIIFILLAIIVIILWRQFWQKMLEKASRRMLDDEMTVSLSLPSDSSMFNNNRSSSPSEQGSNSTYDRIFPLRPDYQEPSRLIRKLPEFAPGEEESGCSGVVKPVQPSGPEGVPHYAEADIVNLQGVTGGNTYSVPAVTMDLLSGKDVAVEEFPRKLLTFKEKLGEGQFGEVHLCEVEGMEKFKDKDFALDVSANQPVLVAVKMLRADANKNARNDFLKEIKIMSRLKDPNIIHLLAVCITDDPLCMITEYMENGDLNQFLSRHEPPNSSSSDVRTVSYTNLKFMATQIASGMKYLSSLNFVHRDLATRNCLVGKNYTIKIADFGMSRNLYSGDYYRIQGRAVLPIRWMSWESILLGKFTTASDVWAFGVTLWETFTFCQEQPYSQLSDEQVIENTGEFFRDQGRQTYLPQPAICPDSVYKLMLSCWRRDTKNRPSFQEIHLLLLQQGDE

[5] = biological target: T3, Myotonin-protein kinase (Homo sapiens) (UniProt Q09013); settings: at 1 µM
T3 sequence (whole entry): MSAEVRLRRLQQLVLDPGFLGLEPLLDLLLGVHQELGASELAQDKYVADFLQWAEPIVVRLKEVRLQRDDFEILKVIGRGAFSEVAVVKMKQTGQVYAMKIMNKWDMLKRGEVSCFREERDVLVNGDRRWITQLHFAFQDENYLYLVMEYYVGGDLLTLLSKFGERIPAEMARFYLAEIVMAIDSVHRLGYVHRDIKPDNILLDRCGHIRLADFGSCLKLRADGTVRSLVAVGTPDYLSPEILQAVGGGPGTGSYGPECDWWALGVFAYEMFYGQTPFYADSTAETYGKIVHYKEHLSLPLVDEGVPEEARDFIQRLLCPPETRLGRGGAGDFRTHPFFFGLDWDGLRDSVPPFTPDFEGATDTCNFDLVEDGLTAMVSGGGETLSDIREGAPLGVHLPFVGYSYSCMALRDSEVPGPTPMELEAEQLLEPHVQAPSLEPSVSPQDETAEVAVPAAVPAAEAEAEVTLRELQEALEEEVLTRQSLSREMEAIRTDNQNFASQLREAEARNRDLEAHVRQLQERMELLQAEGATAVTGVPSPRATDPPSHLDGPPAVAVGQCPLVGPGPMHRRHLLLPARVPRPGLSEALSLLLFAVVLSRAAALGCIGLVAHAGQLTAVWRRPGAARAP

[6] = biological target: T3, Myotonin-protein kinase (Homo sapiens); settings: at 10 µM
[7] = biological target: T4, Serine/threonine-protein kinase 17A (Homo sapiens) (UniProt Q9UEE5); settings: at 1 µM
T4 sequence (whole entry): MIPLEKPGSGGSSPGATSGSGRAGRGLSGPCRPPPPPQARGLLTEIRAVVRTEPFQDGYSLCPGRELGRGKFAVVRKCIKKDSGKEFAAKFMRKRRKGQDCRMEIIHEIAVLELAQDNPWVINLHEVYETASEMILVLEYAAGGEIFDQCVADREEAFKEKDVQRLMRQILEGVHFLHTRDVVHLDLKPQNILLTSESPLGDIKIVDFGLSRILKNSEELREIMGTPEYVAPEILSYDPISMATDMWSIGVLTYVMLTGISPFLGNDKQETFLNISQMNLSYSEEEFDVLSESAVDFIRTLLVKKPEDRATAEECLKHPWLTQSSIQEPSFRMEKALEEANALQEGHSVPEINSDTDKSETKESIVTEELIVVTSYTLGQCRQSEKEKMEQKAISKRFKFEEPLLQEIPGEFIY

[8] = biological target: T4, Serine/threonine-protein kinase 17A (Homo sapiens); settings: at 10 µM
[9] = biological target: Epidermal growth factor receptor (Homo sapiens) (UniProt P00533); settings: at 1 µM
[10] = biological target: Epidermal growth factor receptor (Homo sapiens) (UniProt P00533); settings: at 10 µM
[11] = biological target: T5, Ephrin type-A receptor 1 (Homo sapiens) (UniProt P21709); settings: at 1 µM
T5 sequence (whole entry): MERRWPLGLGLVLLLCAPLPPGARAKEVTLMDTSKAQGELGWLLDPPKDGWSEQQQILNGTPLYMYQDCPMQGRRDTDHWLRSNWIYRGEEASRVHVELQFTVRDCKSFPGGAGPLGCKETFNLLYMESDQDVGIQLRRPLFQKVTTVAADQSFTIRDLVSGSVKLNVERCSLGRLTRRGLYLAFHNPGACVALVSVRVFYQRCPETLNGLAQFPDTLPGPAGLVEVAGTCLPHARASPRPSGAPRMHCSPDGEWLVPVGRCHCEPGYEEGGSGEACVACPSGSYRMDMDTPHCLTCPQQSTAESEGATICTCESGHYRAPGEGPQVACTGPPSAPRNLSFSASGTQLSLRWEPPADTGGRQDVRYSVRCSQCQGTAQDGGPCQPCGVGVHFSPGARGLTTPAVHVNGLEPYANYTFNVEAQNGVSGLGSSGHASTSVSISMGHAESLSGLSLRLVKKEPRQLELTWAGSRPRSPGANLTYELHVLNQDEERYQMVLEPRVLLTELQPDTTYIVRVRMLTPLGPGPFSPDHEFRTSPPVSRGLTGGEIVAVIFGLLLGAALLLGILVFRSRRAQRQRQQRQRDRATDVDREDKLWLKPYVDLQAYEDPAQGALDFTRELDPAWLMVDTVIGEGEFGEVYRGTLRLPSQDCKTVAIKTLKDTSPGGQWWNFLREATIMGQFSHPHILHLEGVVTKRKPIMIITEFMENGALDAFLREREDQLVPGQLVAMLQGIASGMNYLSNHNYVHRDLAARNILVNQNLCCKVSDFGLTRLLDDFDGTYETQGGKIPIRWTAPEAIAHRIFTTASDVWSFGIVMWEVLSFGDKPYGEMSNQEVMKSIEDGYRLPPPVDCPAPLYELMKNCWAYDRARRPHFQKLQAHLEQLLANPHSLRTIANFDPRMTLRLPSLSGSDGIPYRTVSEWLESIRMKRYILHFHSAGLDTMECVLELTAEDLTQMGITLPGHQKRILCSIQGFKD

[12] = biological target: T5, Ephrin type-A receptor 1 (Homo sapiens); settings: at 10 µM
[13] = biological target: Ephrin type-A receptor 2 (Homo sapiens) (UniProt P29317); settings: at 1 µM
[14] = biological target: Ephrin type-A receptor 2 (Homo sapiens) (UniProt P29317); settings: at 10 µM

Epidermal growth factor receptor (Homo sapiens), sequence (P00533 whole entry): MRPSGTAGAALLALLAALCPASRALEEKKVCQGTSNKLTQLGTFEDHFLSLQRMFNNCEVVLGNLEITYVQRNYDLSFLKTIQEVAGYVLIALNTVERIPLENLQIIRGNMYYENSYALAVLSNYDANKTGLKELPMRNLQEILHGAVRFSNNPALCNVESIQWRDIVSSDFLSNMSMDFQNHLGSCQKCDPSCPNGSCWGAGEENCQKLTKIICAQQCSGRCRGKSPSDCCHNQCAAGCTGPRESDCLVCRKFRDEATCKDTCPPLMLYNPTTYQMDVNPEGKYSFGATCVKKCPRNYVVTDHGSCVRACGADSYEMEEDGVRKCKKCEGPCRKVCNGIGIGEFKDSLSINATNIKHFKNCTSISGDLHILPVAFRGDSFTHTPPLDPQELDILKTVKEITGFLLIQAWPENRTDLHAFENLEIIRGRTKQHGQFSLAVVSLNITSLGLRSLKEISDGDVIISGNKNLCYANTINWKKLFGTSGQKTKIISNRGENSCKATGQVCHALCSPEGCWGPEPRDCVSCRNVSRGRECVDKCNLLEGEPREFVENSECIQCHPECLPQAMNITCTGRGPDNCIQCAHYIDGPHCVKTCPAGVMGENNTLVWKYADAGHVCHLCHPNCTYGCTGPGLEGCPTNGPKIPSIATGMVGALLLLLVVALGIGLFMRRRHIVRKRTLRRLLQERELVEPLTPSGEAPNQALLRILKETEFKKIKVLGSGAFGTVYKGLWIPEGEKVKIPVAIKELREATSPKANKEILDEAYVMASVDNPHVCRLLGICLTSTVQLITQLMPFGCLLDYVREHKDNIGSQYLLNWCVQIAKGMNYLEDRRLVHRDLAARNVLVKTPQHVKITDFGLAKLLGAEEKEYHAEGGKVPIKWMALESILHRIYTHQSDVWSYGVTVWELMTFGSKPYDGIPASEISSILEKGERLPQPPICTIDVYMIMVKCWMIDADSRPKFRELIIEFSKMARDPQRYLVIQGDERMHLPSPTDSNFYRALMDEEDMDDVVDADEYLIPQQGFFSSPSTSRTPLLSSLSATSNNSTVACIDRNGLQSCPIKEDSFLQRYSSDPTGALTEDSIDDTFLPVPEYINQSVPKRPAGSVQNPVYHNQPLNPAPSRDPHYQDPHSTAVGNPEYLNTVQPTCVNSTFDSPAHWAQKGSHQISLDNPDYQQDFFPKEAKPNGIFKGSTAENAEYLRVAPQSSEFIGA
Ephrin type-A receptor 2 (Homo sapiens), sequence (P29317 whole entry): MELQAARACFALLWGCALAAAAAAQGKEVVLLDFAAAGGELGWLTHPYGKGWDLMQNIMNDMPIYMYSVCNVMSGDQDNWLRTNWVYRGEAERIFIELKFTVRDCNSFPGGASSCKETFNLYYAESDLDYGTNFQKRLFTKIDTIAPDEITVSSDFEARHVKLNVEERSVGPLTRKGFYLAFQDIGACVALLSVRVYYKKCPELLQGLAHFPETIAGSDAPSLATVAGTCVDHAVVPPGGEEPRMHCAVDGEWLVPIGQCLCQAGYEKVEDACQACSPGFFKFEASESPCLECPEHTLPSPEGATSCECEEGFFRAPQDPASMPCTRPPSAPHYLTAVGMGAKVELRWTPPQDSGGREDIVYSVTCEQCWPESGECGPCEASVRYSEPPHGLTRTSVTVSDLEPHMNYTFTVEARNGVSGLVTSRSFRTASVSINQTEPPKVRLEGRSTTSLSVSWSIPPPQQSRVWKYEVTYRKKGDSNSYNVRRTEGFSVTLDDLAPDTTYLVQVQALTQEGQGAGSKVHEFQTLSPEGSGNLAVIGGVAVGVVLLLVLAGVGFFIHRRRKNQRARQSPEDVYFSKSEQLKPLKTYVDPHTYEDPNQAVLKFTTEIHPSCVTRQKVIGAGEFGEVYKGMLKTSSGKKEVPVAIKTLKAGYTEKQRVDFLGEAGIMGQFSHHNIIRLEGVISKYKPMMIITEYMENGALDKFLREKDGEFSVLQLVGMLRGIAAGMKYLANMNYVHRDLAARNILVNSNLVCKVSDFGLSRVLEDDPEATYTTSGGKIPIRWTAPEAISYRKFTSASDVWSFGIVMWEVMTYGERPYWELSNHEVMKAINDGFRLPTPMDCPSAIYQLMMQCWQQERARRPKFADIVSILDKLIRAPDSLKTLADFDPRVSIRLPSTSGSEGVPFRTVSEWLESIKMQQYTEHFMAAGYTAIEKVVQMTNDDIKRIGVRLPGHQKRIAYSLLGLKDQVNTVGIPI
Death-associated protein kinase 1 (Homo sapiens), sequence (P53355 whole entry, looked up): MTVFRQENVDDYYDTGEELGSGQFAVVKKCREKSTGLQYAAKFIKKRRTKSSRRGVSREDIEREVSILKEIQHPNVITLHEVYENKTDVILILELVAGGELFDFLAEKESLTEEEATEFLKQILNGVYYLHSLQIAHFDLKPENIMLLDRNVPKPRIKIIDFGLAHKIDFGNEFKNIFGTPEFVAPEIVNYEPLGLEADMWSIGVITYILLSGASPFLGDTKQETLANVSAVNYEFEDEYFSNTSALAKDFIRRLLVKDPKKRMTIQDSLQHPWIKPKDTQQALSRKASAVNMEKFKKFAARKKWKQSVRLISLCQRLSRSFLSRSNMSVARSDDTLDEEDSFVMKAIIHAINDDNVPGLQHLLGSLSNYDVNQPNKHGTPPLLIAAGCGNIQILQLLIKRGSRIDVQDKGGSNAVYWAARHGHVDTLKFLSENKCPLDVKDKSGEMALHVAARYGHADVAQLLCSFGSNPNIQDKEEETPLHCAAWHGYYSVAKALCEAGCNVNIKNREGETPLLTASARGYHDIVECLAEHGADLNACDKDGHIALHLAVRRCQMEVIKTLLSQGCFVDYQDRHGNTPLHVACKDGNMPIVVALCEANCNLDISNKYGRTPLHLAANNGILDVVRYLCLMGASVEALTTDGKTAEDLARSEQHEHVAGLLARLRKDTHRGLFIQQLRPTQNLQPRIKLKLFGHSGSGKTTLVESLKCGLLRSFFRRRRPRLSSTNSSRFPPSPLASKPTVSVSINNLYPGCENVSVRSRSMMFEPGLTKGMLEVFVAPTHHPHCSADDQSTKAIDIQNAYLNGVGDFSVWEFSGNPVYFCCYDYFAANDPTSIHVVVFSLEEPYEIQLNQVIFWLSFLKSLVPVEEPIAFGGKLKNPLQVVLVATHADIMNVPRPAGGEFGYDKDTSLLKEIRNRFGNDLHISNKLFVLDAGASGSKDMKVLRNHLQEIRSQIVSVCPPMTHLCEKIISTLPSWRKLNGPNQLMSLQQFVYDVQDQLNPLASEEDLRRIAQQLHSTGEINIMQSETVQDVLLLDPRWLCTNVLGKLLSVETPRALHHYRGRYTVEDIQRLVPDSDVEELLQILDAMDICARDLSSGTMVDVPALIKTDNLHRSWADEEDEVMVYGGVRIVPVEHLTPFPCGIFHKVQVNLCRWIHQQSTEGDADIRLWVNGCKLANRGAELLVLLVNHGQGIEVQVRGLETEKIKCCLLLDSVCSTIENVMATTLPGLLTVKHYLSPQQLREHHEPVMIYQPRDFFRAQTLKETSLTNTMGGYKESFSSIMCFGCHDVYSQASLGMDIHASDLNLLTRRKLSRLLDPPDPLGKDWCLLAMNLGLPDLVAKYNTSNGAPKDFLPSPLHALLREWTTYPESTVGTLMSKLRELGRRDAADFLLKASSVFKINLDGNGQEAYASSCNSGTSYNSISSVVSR

## COc1cc2ncnc(Nc3cccc(Cl)c3)c2cc1OC
[1]
  residual activity: 100%
[2]
  residual activity: 122%
[3]
  residual activity: 85%
[4]
  residual activity: 74%
[5]
  residual activity: 103%
[6]
  residual activity: 113%
[7]
  residual activity: 103%
[8]
  residual activity: 48%
[9]
  residual activity: -5%
[10]
  residual activity: -3%
[11]
  residual activity: 42%
[12]
  residual activity: 7%
[13]
  residual activity: 89%
[14]
  residual activity: 37%
